Test in all cases: PBM binding z-score (relative to random genomic background probes); higher = stronger binding; sequences stand for … in GC…GCGATTGACAGCGTAGAATGAAGG
Experiment [1] relates to RARb homodimer (NR concentration 270 nM). In outline: (§1)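 On custom Agilent 4×180K arrays, double-stranded probes with 34-nt variable regions carried direct-repeat seeds, single-nucleotide variants, half-site ablations or random human genomic background. Ligand-free nuclear receptor dimers were applied for 1 h, and binding was read with antibodies against each partner (one per run). Binding z-scores come from regression-normalized fluorescence, with the random background probes as reference.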

The subject of experiment [2] is RARg:RXRa (NR concentration 270 nM, RXRa partner concentration 90 nM). The essentials:
as §1

In experiment [3] the test system is RARg homodimer (NR concentration 270 nM). In outline: as §1
Experiment [4] relates to RXRa DBDmut IVT, anti-RXR (DBD mutation: RXRa K156A/R161A, NR concentration 90 nM). In outline:
as §1

The test system of experiment [5] is RXRa homodimer (NR concentration 180 nM). The essentials:
as §1

In experiment [6] the test system is THRa:RXRa (NR concentration 90 nM, RXRa partner concentration 90 nM). In outline: as §1
The subject of experiment [7] is THRa homodimer (NR concentration 90 nM). The essentials:
as §1

Experiment [8] concerns VDR homodimer (NR concentration 270 nM). The essentials:
as §1

As to CATACAGGGTAAGCTAGGCCAGAGTAGGGACGGC, the PBM binding z-score in experiment [1] was 0.192; in experiment [2] it was 0.225; in experiment [3], 0.59; in experiment [4] it was -0.744; in experiment [5] it was 0.077; in experiment [6], 1.49. Also, the PBM binding z-score in experiment [7] is -0.191; in experiment [8], -0.259.

As to CGAATTAGGTCACCAGGACAGTGAAGAGGTTGGA, the PBM binding z-score came to 3.77 in experiment [1]; 4.66 in experiment [2]; 5.28 in experiment [3]; 1.56 in experiment [4]; 3.42 in experiment [5]; 3.98 in experiment [6]. For the same sequence, the PBM binding z-score in experiment [7] came to 2.96; in experiment [8], 0.575.

On to CGAACTAGGTCAACAGGACAGTGAAGAGGTTGGA, for which the PBM binding z-score in experiment [1] is 3.39; in experiment [2] it was 4.36; in experiment [3], 5.29; in experiment [4], 1.54; in experiment [5], 3.09; in experiment [6] it was 2.81. Further, the PBM binding z-score in experiment [7] worked out at 0.737; in experiment [8], 0.504.

As to CCGGGTAGGTTACGAGGGGGCATTCAGTGCGAAT, the PBM binding z-score in experiment [1] turned out to be 2.2; in experiment [2], 3.26; in experiment [3], 2.22; in experiment [4], 0.966; in experiment [5], 2.35; in experiment [6], 3.94. The PBM binding z-score in experiment [7] amounted to 0.875; in experiment [8], 2.55.

Take CGAACTAGGTCCTTGACAGGACAGTGAATAGTAA: the PBM binding z-score in experiment [1] was -0.115; in experiment [2], 0.0551; in experiment [3], -0.0699; in experiment [4], 0.0443; in experiment [5] it was -0.00915; in experiment [6], 0.388. The PBM binding z-score is -0.275 in experiment [7] and -0.117 in experiment [8].

TCGAGTAGGTGACGGGGGCATTCAGGGATGAAGA: the PBM binding z-score in experiment [1] worked out at 2.01; in experiment [2] it was 2.59; in experiment [3], 1.91; in experiment [4] it was 1.94; in experiment [5], 1.86; in experiment [6], 3.83. The figures for the PBM binding z-score in experiment [7] and in experiment [8] were 1.64 and 3.28, respectively.

On to CAGACTAGGTCAAAGGTCAAAGTCGAGCCAACCA, for which the PBM binding z-score came out at 5.25 in experiment [1]; 8.9 in experiment [2]; 7.48 in experiment [3]; 3.08 in experiment [4]; 10.3 in experiment [5]; 4.68 in experiment [6]. Also, the PBM binding z-score in experiment [7] worked out at 1.38; in experiment [8] it was 3.17.

For CCTTACCGGTCAAGGTTATAGCACGGGTGGTACG, the PBM binding z-score in experiment [1] is 2.84; in experiment [2], 2.53; in experiment [3] it was 3.33; in experiment [4], -0.447; in experiment [5] it was 1.46; in experiment [6], 1.74. Moreover, the PBM binding z-score came out at 0.941 in experiment [7] and 0.853 in experiment [8].

Consider CGAACTAGGTCACAGGACAGTGAAAGGCGACGTA, for which the PBM binding z-score amounted to 3.12 in experiment [1]; 4.25 in experiment [2]; 4.96 in experiment [3]; 1.61 in experiment [4]; 3.27 in experiment [5]; 2.86 in experiment [6]. The PBM binding z-score in experiment [7] turned out to be 0.815; in experiment [8], 0.381.

Regarding CTCGAAAGGTCGGTTGAGGTGACTATACGGATAA, the PBM binding z-score is 2.54 in experiment [1]; 3.04 in experiment [2]; 2.85 in experiment [3]; 0.99 in experiment [4]; 2.76 in experiment [5]; 5.16 in experiment [6]. Further, the PBM binding z-score in experiment [7] came out at 1.68; in experiment [8] it was 0.829.

Turning to TCGAGTAGGTTCCGGGGGCATTCAGGGATGAAGA, the PBM binding z-score in experiment [1] was determined as 1.25; in experiment [2] it was 1.57; in experiment [3] it was 1.13; in experiment [4], 1.02; in experiment [5], 1.33; in experiment [6], 3.53. Moreover, the results for the PBM binding z-score in experiment [7] and in experiment [8] were 1.08 and 3.01, respectively.

Take TCGAGTAGGTTTCGGGGGCATTCAGGGATGAAGA: the PBM binding z-score was 1.5 in experiment [1]; 2.01 in experiment [2]; 1.38 in experiment [3]; 1.48 in experiment [4]; 1.5 in experiment [5]; 3.54 in experiment [6]. The values for the PBM binding z-score in experiment [7] and in experiment [8] were 1.69 and 3.56, respectively.

For the sequence TCGAGTATGTTACGGGGGCATTCAGGGATGAAGA, the PBM binding z-score in experiment [1] stood at 1.62; in experiment [2], 2.19; in experiment [3], 1.29; in experiment [4], 2.11; in experiment [5], 1.67; in experiment [6] it was 3.98. The PBM binding z-score turned out to be 1.12 in experiment [7] and 3.01 in experiment [8].

CCGAGTAGGTTACGAGGGGGCATTCTGTGCGAAT: the PBM binding z-score in experiment [1] was 2.05; in experiment [2] it was 3.13; in experiment [3], 2.43; in experiment [4], 1.11; in experiment [5] it was 1.68; in experiment [6] it was 3.55. Also, the PBM binding z-score in experiment [7] was found to be 0.547; in experiment [8], 2.56.

Values taken from the supplement of paper PMC6555819.
